Screens as filed in PubChem BioAssay.
RORgamma inh: blocks mouse ROR gamma transcriptional activity; Drosophila S2 Gal4-RORgamma UAS-luciferase reporter, 20 h; hit rate 5.4% among 310,000; Potency, µM (top dose mostly 53.6 µM), for inactives: at the top dose activity change, negative = inhibition, most hits filed as inhibitors; AID 2551; P51450; also: % is scaled to controls: 0 for no effect and ±100 for the full control effect; nearly all actives have a fitted effect of over 60% in size
Target sequence (P51450 whole entry, looked up, the tested form may be a part): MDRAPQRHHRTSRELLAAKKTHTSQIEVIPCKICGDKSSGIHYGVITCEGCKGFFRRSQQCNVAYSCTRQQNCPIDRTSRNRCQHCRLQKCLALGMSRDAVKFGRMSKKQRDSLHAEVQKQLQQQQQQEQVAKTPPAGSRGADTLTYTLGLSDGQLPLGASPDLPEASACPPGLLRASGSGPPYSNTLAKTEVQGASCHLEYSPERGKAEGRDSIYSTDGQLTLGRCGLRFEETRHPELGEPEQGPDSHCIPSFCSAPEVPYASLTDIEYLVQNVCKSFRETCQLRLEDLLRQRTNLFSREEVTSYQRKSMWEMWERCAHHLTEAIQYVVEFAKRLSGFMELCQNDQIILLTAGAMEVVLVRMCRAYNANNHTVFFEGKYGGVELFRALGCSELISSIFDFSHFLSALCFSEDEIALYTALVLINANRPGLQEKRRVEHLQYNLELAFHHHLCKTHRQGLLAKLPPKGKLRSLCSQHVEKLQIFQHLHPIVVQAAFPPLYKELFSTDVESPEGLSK
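Luciferase reporter read in Schneider cells carrying Gal4-RORγ (mouse) and UAS-Photinus luciferase; cells given compound 1 h before 700 uM copper sulfate induction, then incubated 20 h at ambient temperature.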
MCF10A rereplic: inducers of DNA re-replication in MCF 10A breast cells; MCF 10A DNA re-replication, Hoechst nuclear intensity, 48 h; Potency, µM (top dose mostly 46.1 µM), for the others: top-dose activity, positive = re-replication, actives largely listed as activators; hit rate 2.9% among 350,000; also: % of control where 0% means no effect; nearly all actives have a fitted effect of over 50% in size
KB-3-1 cytotox: kills parental KB-3-1 adenocarcinoma cells. Potency, µM (doses to about 46.1 µM), most hits filed as cytotoxic. KB-3-1 viability, CellTiter-Glo ATP luminescence, 72 h. AID 1347075. hit rate 1.4% among 400,000; also: % is scaled to controls: 0 for no effect and ±100 for the full control effect; nearly all actives have a fitted effect of over 60% in size
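KB-3-1 parental drug-naive adenocarcinoma cells in DMEM/10% FBS, incubated 72 h at 37 C with pin-transferred compounds across a concentration series. Viability by CellTiter-Glo luminescence; concentration-response curves fitted after normalization.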
SW480 rereplic: DNA re-replication induction in SW480 cells. hit rate 1.8% among 340,000. AID 624297. SW480 DNA re-replication, Hoechst DNA content imaging, 48 h. Potency, µM (titrated, usually from 46.1 µM), for inactives: top-dose re-replication activation, hits mostly activators; also: % of control where 0% means no effect; nearly all actives have a fitted effect of over 55% in size
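250 cells/well; 23 nL cpd via pin tool; 48 hr, 37 C, 5% CO2; Hoechst 40 min; imager read of total nuclear intensity, ex 405/em 500-530 nm.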
Gal4-VP16 FLuc: inhibits Gal4-VP16 luciferase reporter, ROR gamma counter-screen; Drosophila S2 Gal4-VP16 UAS-luciferase, luminescence, 20 h; Potency, µM (highest dose often 53.6 µM), without a hit: at the highest dose activity, negative = inhibition, usual class: inhibitors; hit rate 3.5% among 310,000; AID 2546;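 also: Gal4-VP16 expression switched on by copper sulfate through the metallothionein promoter; % is scaled to controls: 0 for no effect and ±100 for the full control effect; nearly all actives have a fitted effect of over 50% in size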
KB-V1 cytotox: KB-V1 MDR subline cytotoxicity; KB-V1 MDR cells viability, CellTiter-Glo, 72 h; Potency, µM (series often up to 46.1 µM), hits mostly cytotoxic; hit rate 3.4% among 400,000; AID 1347076; also: % is scaled to controls: 0 for no effect and ±100 for the full control effect; nearly all actives have a fitted effect of over 60% in size
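Cells of the MDR subline KB-V1 are plated, dosed with compound at multiple concentrations, and incubated 72 h at 37 degrees C; CellTiter-Glo is then added and luminescence read after 10 min.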
Active calls of the source: *; i = inactive; ? = inconclusive; nt = no result given; ! = not confirmed by another sample; [ ] = dose if it differs, or a comment. A selection: hits, their analogues and other compounds. The true share with any hit is near 10%. Calls follow the shape of the dose curve; as a rule, active = well fitted curve in the direction sought with a large enough effect; inconclusive = small, poorly fitted or top-dose-only effect, or another doubt; inactive = no such curve, though single readings can be large; an effect the other way counts as inactive or inconclusive. Potency is read from the fitted curve at half-maximal effect.

SMILES	RORgamma inh	MCF10A rereplic	KB-3-1 cytotox	SW480 rereplic	Gal4-VP16 FLuc	KB-V1 cytotox
Cc1nc2sc(C(=O)Nc3ccccc3Cc3ccccc3)c(C)c2c(=O)[nH]1	5.9%	5.8µM*	i	-7.2%	3.4%	?
CCC(CC)c1nnc(NC(=O)Oc2ccccc2)s1	-2.7%	-1.5%	i	-2.8%	0.0%	i
COc1ccc(C2=NN(C(=O)CSc3nnc(-c4ccccc4F)o3)C(c3ccco3)C2)cc1 (stereo unspecified)	24.8%	?	i	0.0%	21.3%	i
CCC(C)C(NC)C(=O)O (stereo unspecified)	-1.5%	nt	nt	nt	-6.8%	nt
COc1cc(OC)cc(C(=O)Nc2cccc(NC(=O)c3cc(OC)cc(OC)c3)n2)c1	nt	6.5%	i	-5.6%	nt	?
Cn1c(CNc2ccc(Br)cc2)nc2ccccc21	0.8%	21.8%	?	4.2%	?	14.6µM*
CCOC(=O)c1c(C)[nH]c(=S)c(C#N)c1-c1ccc(Cl)cc1	11.2µM*	?	i	0.3%	?	i
Cn1c(=O)[nH]c(=O)c2c1nc(N1CCNCC1)n2Cc1ccccc1Cl	25.9%	2.91µM*	i	-37.9%	0.9%	i
CN1C(=O)/C(=C\C(=O)c2cccs2)c2ccccc21	5.62µM*	?	?	-71.4%	12.6µM*	?
Cc1ccccc1NC(=S)N/N=C/c1ccc(O)cc1O	?	17.7%	?	18.9%	?	i
COC(=O)c1ccc(OCC(O)CN2CCc3cc(OC)c(OC)cc3C2c2ccccc2)cc1 (stereo unspecified)	16.0%	20.6µM*	i	24.7%	?	i
CCOC(=O)c1ccccc1NC(=O)c1ccccc1N(C)S(C)(=O)=O	20.3%	-10.5%	i	-4.1%	-6.0%	18.4µM*
COc1cccc(C(=O)Nc2cccc(C(=O)N3CCOCC3)c2)c1	35.4%	-0.7%	i	-4.5%	15.6%	i
CC(C)CN1C(=O)/C(=C/c2cccs2)NC1=S	5.01µM*	23.6%	i	5.9%	7.08µM*	i
COc1cc(/C=N\NC(=O)c2ccc(-c3ccccc3)cc2)cc(OC)c1O	?	?	i	-0.5%	?	i
Cc1cccc(NC(=O)CN(c2ccc(F)cc2)S(C)(=O)=O)c1	5.62µM*	-0.3%	i	-1.8%	5.01µM*	i
COc1cc(C(=O)NCCOc2ccccc2)cc(OC)c1OC	14.1%	1.5%	i	0.5%	1.8%	?
O=C1NC[C@H](CCCCN2C[C@H](Cc3ccc(O)cc3)N(Cc3ccccc3)C(=O)C2=O)N(CC2CCCCC2)C1=O	nt	nt	i	nt	nt	i
COc1ccc(C)cc1NC(=O)Cc1c(C(=O)O)c(C)cn1C	nt	nt	?	nt	nt	i
CCCCC(=O)Nc1ccc(C(=O)NNC(=S)NC(=O)c2cccs2)cc1	7.94µM*	8.1%	i	8.7%	8.91µM*	i
S=c1[nH]nc(-c2ccccn2)n1/N=C/c1cccc(Cl)c1	11.2µM*	-0.3%	i	-2.0%	?	?
O=C(NCc1ccco1)N1c2ccccc2Sc2ccccc21	?	-3.3%	i	-6.5%	35.5µM*	i
C=CCn1c(-c2cc(-c3ccc(C)cc3)nc3ccccc23)n[nH]c1=S	0.891µM*	?	i	6.4%	10µM*	i
COc1ccc(/C=N/NC(=O)c2[nH]nc3c2CCc2ccccc2-3)cc1OC	?	5.17µM*	?	?	-6.4%	i
COc1ccc(-c2noc(CN(C(=O)c3ccc4c(c3)OCO4)C(C)C)n2)cc1	37.1%	-0.3%	i	-5.7%	5.2%	i
SMILES	RORgamma inh	MCF10A rereplic	KB-3-1 cytotox	SW480 rereplic	Gal4-VP16 FLuc	KB-V1 cytotox
CCOC(=O)OCC1OC(C#Cc2ccccc2)C=CC1OC(=O)OCC (stereo unspecified)	-6.5%[10 µM]	nt	nt	nt	-1.4%[10 µM]	nt
CCOc1ccccc1Nc1nc2ccccc2n1C(C)C	10µM*	16.7%	i	15.2%	-6.1%	i
CCN(CC)CCOC(=O)c1ccc(NC(=O)CCCN2C(=O)S/C(=C/c3ccc(OC)cc3)C2=S)cc1	1µM*	?	i	22.4µM*	1.58µM*	i
O=C(NNC(=S)Nc1ccc(F)cc1)C1CC1c1ccc(Cl)cc1 (stereo unspecified)	?	?	i	-12.3%	20µM*	i
Cn1nc(C(C)(C)C)cc1C(=O)N1CCCC(c2cc(C(=O)Nc3ccccc3Cl)no2)C1 (stereo unspecified)	nt	nt	i	nt	nt	?
Cc1ccc(C)c(Nc2ncnc3c2cnn3-c2ccc(F)cc2)c1	nt	nt	i	nt	nt	i
O=C(NCc1ccccc1Cl)c1ccc2c(c1)ncn2-c1cccc(F)c1	nt	nt	i	nt	nt	i
CCCCC	3.4%	-2.0%	nt	-2.0%	13.2%	nt
COc1ccc(N2C(=O)CSC23C(=O)N(CC(=O)Nc2ccccc2F)c2ccccc23)cc1 (stereo unspecified)	nt	nt	i	nt	nt	?
CCOC(=O)C1=NN(C(=O)c2ccco2)C2(CC2)C1	-4.3%	0.2%	i	-3.2%	4.8%	i
COc1ccc(NC(=O)Cn2c(=O)n(Cc3ccccc3)c(=O)c3oc4ccccc4c32)cc1Cl	nt	nt	i	nt	nt	i
COc1ccc(Oc2nc(-c3ccccn3)ncc2OC)cc1	7.08µM*	-9.3%	i	-6.9%	-19.7%	i
CCOC(=O)c1nn(-c2ccc3c(c2)CCN3C(C)=O)cc1O	?	14.6µM*	i	15.9%	?	i
Cc1ccc(S(=O)(=O)N2CCCC(C(=O)NCc3ccccn3)C2)cc1 (stereo unspecified)	68.6%	1.1%	i	-5.1%	5.5%	i
COc1ccccc1N1CCN(C2=Nc3cccc4cccc2c34)CC1	15.8µM*	-1.7%	?	?	?	i
COc1ccc(C2CC(c3ccccc3Br)=NN2c2ccc(S(N)(=O)=O)cc2)cc1 (stereo unspecified)	nt	?	i	3.66µM*	nt	i
CCN(CC)c1ccc(CNc2nc3ccccc3n2CCN2CCOCC2)cc1	11.2µM*	28.2%	i	-13.4%	-13.5%	i
CC(C)C(NC(=O)c1ccccc1Br)c1ccccc1 (stereo unspecified)	5.3%	26.4%	i	4.1%	-18.2%	i
COCCCNC(=O)/C(C#N)=C1\N=C(NC(=O)c2cccs2)c2ccccc21	-3.0%	-0.3%	i	-3.3%	0.8%	i
O=C(Nc1ccc2nc(-c3cccs3)c(-c3cccs3)nc2c1)N1CCCCC1	nt	nt	i	nt	nt	i
CCCCn1c(SCC(=O)Nc2ccc3c(c2)OCCO3)nnc1C(CC)N(C)C (stereo unspecified)	nt	3.0%	i	-0.4%	nt	i
COc1ccc(Nc2nc3cc(C)ccc3cc2C#N)c(OC)c1	2.5%	?	2.06µM*	?	-13.7%	i
CCOC(=O)N/N=C/c1cccc(Cl)c1Cl	29.5%	0.5%	i	-1.2%	-6.6%	?
N#Cc1ccc(CN2C(=O)c3ccccc3Sc3ccc(C(=O)OCc4ccco4)cc32)cc1	nt	nt	i	nt	nt	?
